This passage reports z-score and composite z-score results from PubChem BioAssay.

Test [1] is described as follows: optical density shifts of acrAB sulA E. coli – strain DRC41, OD650, 48 h, E. coli filamentation inducer project, primary screen (AID 1152).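 Further: E. coli MC1000 strain DRC41 lacking acrAB efflux pump and sulA.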 As to conditions: higher = more signal, called active from +8 up or from −8 down.
A short description of test [2]: probe aLefty1 binding on compound microarray – biochemical, small-molecule microarray, 635/667 nm fluorescence, primary screen (AID 1153).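 Further: score merges spot fluorescence with signal-to-noise ratio from the scanned slide images.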 The conditions noted are these: higher = more signal.
A short description of test [3]: plasmodial surface anion channel blockers, osmotic lysis – cell-based, P. falciparum Indochina, OD700, 1 h, primary screen (AID 1154). The conditions noted are these: P. falciparum Indochina infected RBC osmotic lysis, higher = more signal, called active from +8 up or from −8 down.
Test [4] can be described thus: plasmodial surface anion channel blockers, osmotic lysis – cell-based, P. falciparum Indochina, OD700, 2 h, primary screen (AID 1155).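 Further: lysis reports solute entry through the parasite surface anion channel PSAC.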 The conditions noted are these: P. falciparum Indochina infected erythrocytes, higher = more signal, called active from +8 up or from −8 down.
A short description of test [5]: changes in parasitized red cell lysis, either direction – P. falciparum Indochina, OD700, 3 h, PSAC antagonist project, primary screen (AID 1156). As to conditions: P. falciparum-infected erythrocytes, osmotic lysis, higher = more signal, called active from +8 up or from −8 down.
A short description of test [6]: plasmodial surface anion channel blockers, osmotic lysis – cell-based, P. falciparum Indochina, OD700, 18 h, primary screen (AID 1157). The conditions noted are these: P. falciparum Indochina infected erythrocytes, osmotic lysis OD700, 18 h; higher = more signal, called active from +8 up or from −8 down.
The nature of test [7]: S6 kinase pathway phospho-S6 level changes – cell-based, A549, cytoblot, luminescence, serum-stimulated, primary screen (AID 1158).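 Further: serum-stimulated A549 lung adenocarcinoma cells; signal is phosphorylated S6 detected by cytoblot immunostaining with HRP secondary.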 The conditions noted are these: 5 h, higher = more signal.
The target of test [8] is NADPH oxidase 2 (Homo sapiens) (UniProt P04839). Nature of the test: compounds shifting NOX2 Amplex Red fluorescence – cell-based, HEK293-NOX2, PMA-stimulated, NOX inhibitor project, primary screen (AID 1159). Further: test concentration not given here. As to conditions: 45 min, higher = more signal, called active from +8 up or from −8 down.
Test [9] deals with NADPH oxidase 4 (Homo sapiens) (UniProt Q9NPH5). Description: compounds shifting NOX4 Amplex Red fluorescence – cell-based, HEK293-NOX4, tetracycline-induced, NOX inhibitor project, primary screen (AID 1160). As to conditions: HEK293-NOX4, Amplex Red H2O2 fluorescence, 45 min; higher = more signal, called active from +8 up or from −8 down.
In test [10] the target is NADPH oxidase 5 (Homo sapiens) (UniProt Q96PH1). Description: compounds shifting NOX5 Amplex Red fluorescence – cell-based, HEK293-NOX5, NOX inhibitor project, primary screen (AID 1161). As to conditions: HEK293-NOX5, ionomycin, 45 min, higher = more signal.
Test [11] can be described thus: compound effects on lung adenocarcinoma cell viability – A549, calcein-AM fluorescence, 48 h, basal, profiling panel (AID 1162). Further: test concentration not given here. The conditions noted are these: higher = more signal.
Test [12] in a line: compound effects on differentiated 3T3-L1 adipocyte viability – cell-based, 3T3-L1 adipocytes, calcein-AM fluorescence, 48 h, basal, profiling panel (AID 1163). Further: test concentration not given here. As to conditions: 3T3-L1 adipocytes viability, higher = more signal.
The nature of test [13]: compound effects on hepatocellular carcinoma cell viability – HepG2, calcein-AM fluorescence, 48 h, basal, profiling panel (AID 1164). Further: test concentration not given here. As to conditions: higher = more signal.
A short description of test [14]: compound effects on multiple myeloma cell viability – MM1S, calcein-AM fluorescence, 48 h, basal, profiling panel (AID 1165). Further: test concentration not given here. As to conditions: higher = more signal.
Test [15] is described as follows: calcein-AM signal in unstimulated myeloma cells – cell-based, calcein-AM fluorescence, 48 h, PK04 Diversity Set, profiling panel (AID 1166).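 Further: cells grown under basal conditions without added stimulus; test concentration not given here.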 As to conditions: RPMI8226 myeloma viability, higher = more signal.
Test [16] can be described thus: JC-1 mitochondrial signal, unstimulated HepG2 cells – cell-based, JC-1 fluorescence, 24 h, 100 nL compound, profiling panel (AID 1167). Further: test concentration not given here. The conditions noted are these: HepG2 mitochondrial potential, higher = more signal.
A short description of test [17]: JC-1 mitochondrial signal, unstimulated adipocytes – cell-based, JC-1 fluorescence, 3T3-L1 adipocytes, 24 h, 100 nL compound, profiling panel (AID 1168). Further: test concentration not given here. As to conditions: JC-1 mitochondrial fluorescence, higher = more signal, called active from +8 up or from −8 down.
Test [18] can be described thus: JC-1 mitochondrial signal, unstimulated myeloma cells – cell-based, JC-1 fluorescence, RPMI8226, 24 h, 100 nL compound, profiling panel (AID 1169). Further: test concentration not given here. As to conditions: JC-1 mitochondrial potential fluorescence, higher = more signal.
A short description of test [19]: JC-1 mitochondrial signal, unstimulated MM1S myeloma – cell-based, JC-1 fluorescence, 24 h, 100 nL compound, profiling panel (AID 1170). Further: test concentration not given here. The conditions noted are these: MM1S mitochondrial potential, higher = more signal.
Test [20] in a line: resazurin metabolic signal in A549 cells – cell-based, resazurin fluorescence, 24 h, PK04 Diversity Set, profiling panel (AID 1171). Further: test concentration not given here. As to conditions: A549 viability, higher = more signal, called active from +8 up or from −8 down. For orientation: Alamar Blue is a resazurin reagent that responds to reducing activity.

Calls of active or inactive are those of the source.

Chain of NADPH oxidase 4 (Homo sapiens) (Q9NPH5 whole entry, looked up): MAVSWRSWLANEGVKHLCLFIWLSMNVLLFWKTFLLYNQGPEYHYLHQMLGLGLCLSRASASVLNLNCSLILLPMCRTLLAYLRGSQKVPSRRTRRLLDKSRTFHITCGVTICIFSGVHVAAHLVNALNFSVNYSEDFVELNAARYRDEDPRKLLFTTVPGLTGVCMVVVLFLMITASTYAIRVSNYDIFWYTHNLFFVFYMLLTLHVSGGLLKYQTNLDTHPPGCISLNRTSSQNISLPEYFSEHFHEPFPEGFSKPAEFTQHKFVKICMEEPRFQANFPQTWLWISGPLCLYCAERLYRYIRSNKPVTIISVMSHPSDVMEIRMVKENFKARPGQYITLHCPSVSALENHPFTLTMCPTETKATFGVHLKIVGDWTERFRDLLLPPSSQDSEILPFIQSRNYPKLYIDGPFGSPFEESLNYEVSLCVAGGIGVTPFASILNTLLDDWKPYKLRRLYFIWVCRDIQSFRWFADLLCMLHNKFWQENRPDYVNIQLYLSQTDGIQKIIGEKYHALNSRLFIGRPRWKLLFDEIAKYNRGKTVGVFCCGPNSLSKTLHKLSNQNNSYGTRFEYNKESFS
Chain of NADPH oxidase 5 (Homo sapiens) (Q96PH1 whole entry, looked up): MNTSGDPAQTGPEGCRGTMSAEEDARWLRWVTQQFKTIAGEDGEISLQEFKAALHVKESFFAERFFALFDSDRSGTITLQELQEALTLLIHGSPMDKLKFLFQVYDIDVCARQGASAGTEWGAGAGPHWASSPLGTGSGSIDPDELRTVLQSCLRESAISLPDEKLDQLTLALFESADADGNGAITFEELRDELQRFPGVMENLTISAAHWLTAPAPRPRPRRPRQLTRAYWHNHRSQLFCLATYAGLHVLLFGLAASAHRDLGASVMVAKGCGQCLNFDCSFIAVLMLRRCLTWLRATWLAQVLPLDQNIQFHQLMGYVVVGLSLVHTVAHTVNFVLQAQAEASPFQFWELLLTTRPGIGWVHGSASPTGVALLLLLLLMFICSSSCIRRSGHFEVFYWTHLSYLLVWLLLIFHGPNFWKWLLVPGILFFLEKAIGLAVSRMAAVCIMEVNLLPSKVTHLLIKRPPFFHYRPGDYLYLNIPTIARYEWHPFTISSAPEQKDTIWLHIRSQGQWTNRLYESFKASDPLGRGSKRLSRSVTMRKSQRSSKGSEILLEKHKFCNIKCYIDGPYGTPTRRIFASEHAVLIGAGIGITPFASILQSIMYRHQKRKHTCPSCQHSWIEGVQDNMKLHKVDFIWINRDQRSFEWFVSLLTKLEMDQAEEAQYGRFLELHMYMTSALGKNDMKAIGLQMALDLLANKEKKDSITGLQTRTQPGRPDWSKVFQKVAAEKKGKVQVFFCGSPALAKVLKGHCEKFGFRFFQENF
Chain of NADPH oxidase 2 (Homo sapiens) (P04839 whole entry, looked up): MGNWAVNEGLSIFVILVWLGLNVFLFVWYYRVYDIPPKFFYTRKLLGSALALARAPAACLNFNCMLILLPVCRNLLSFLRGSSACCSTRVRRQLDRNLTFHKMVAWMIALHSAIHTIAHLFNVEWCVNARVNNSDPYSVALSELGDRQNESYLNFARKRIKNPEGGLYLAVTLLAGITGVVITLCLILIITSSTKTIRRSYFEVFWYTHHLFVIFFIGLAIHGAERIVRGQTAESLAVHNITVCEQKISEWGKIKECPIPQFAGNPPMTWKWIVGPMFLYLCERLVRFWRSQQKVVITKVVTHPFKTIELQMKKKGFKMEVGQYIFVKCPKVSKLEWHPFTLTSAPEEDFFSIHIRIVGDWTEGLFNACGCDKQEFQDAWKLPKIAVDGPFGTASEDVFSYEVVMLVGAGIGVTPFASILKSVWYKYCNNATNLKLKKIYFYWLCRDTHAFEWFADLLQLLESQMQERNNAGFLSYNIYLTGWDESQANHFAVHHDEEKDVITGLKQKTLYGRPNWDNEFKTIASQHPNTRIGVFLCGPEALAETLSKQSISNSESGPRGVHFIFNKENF

For the compound `COCCOC(=O)N1C(=O)[C@@]2(c3ccccc31)[C@H](c1ccc(O)cc1)N1[C@H](c3ccccc3)[C@H](c3ccccc3)OC(=O)[C@H]1[C@@H]2C(=O)N1CCN(c2ncccn2)CC1`, the z-score in [1] is 0.381 (inactive); in [3] it was 1.4 (inactive); in test [4], 0.622 (inactive); in [5] it was 0.113 (inactive); in test [6], 0.431 (inactive); in test [7], 0.174. For the same compound, the z-score in [8] is 0.964 (inactive); in test [9] it was 0.386 (inactive); in test [10], 1.08; in [11], -0.402; in [12], 1.26; in test [13] it was -0.611. Further, the z-score was -0.62 in test [14]; -0.42 in test [15]; -0.238 in [16]; -0.685 (inactive) in [17]; 0.199 in [18]; 0.0293 in [19]. Moreover, the z-score in test [20] was 0.233 (inactive). The compound further showed a composite z-score in [2] of 0.412.
Consider `NC(=O)NCC#Cc1ccc2c(c1)[C@]1(C(=O)N2)[C@H](C(=O)N2CCN(c3ncccn3)CC2)[C@H]2C(=O)O[C@H](c3ccccc3)[C@H](c3ccccc3)N2[C@@H]1c1ccc(O)cc1`, for which the z-score in [1] was -1.08 (inactive); in [3], -0.362 (inactive); in [4], -0.136 (inactive); in [5], 0.174 (inactive); in test [6], -0.302 (inactive); in [7], 0.435. In addition, the z-score in test [8] was 1.13 (inactive); in test [9] it was 0.162 (inactive); in [10], 0.437; in test [11], 0.348; in test [12], -0.173; in [13] it was -0.388. The z-score was -0.977 in test [14]; 0.18 in [15]; -1.99 in test [16]; -1.02 (inactive) in [17]; -0.315 in [18]; 0.247 in [19]. Besides, the z-score in [20] was -0.292 (inactive). For the same compound, in test [2], the composite z-score was 0.141.
On to `COC(=O)[C@@]1(Cc2ccccc2)[C@H]2c3cc(C(=O)N4CCCC4)n(CCc4ccccn4)c3C[C@H]2CN1C(=O)c1ccccc1`, for which the z-score in [1] was -1.5 (inactive); in test [3] it was 1.93 (inactive); in test [4] it was 0.0978 (inactive); in test [5], 1.54 (inactive); in [6], 0.569 (inactive); in [7] it was -0.266. Besides, the z-score is 0.267 (inactive) in test [8]; 0.311 (inactive) in test [9]; -3.01 in test [10]; -1.16 in test [11]; 1.13 in [12]; -0.503 in [13]. For the same compound, the z-score in test [14] is -1.59; in test [15], -1.32; in [16] it was 0.571; in [17] it was 0.533 (inactive); in test [18] it was -0.272; in [19] it was -0.618. Moreover, the z-score in test [20] is 0.523 (inactive). Besides, in [2], the composite z-score was determined as 0.928.
For `COc1cc2c(cc1O)C(c1ccc(CN3CCCC3)cc1)N(Cc1cc3c(cc1Br)OCO3)CC2` (stereo not given), the z-score in test [1] is -2.4 (inactive); in test [3] it was 3.92 (inactive); in [4], 0.984 (inactive); in test [5], 0.782 (inactive); in test [6] it was 0.526 (inactive); in test [7], 0.0637. Besides, the z-score in test [8] was -3.51 (inactive); in test [9] it was -2.64 (inactive); in test [10] it was -3.57; in test [11] it was -0.717; in test [12], -0.564; in test [13] it was -0.341. Moreover, the z-score in [14] was -3.17; in test [15], 0.173; in test [16], 1.21; in [17], 0.144 (inactive); in test [18], -0.398; in [19], -1.29. Moreover, the z-score in [20] was 0.694 (inactive). This compound also displayed a composite z-score in test [2] of -0.138.
Regarding `CC1CC/C=C\[C@H]2OC34C=CCN(Cc5ccccc5)C(=O)[C@H]3N(C(CO)C(C)C)C(=O)[C@@H]4C2C(=O)O1` (stereo not given in full), the z-score in [1] was 0.084 (inactive); in test [3], 1.42 (inactive); in [4] it was 0.667 (inactive); in test [5] it was 0.97 (inactive); in test [6] it was 0.304 (inactive); in [7] it was -0.529. Further, the z-score in test [8] is 1.84 (inactive); in test [9] it was 0.983 (inactive); in test [10], 2.21; in test [11] it was 0.743; in [12] it was 0.493; in test [13], 0.539. Moreover, the z-score in [14] is 0.947; in [15], 0.847; in test [16], -0.213; in test [17], 0.000812 (inactive); in test [18], -0.795; in [19] it was -0.0133. Further, the z-score in test [20] is 0.0401 (inactive). In test [2], the composite z-score was -0.149.
